Experimental data from PubChem BioAssay (NCI).
About 79,000 compounds went through this panel and 15% of them were active in at least one assay; those are over-represented in the sample as a whole. Calls of active or inactive are those of the source. No stated cut-off is given here; in the data, active means growth inhibition above about 70%; inactive means the rest.

What was measured:
[1] = NCI Yeast Anticancer Drug Screen. Data for the rad52 strain (AID 147);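 further: 0% = growth of vehicle-treated control cultures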; conditions: S. cerevisiae rad52 mutant growth inhibition, stronger effect = higher value
Procedure, shortened: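 Compounds are applied to a genetically defined yeast strain lacking normal DNA damage repair, and inhibition of growth is expressed relative to cultures given vehicle only.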

[2] = NCI Yeast Anticancer Drug Screen. Data for the wt1 strain (AID 149);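 further: 0% = growth of vehicle-treated wt1 cultures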; conditions: S. cerevisiae wt1 strain (SPY 50644) growth inhibition, stronger effect = higher value
Procedure, shortened: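 wt1 yeast, compound-treated; % growth inhibition vs vehicle control.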

[3] = NCI Yeast Anticancer Drug Screen. Data for the rad50EPP+ strain (AID 151);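 further: 0% = growth of vehicle-treated control cultures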; conditions: S. cerevisiae rad50 mutant strain, stronger effect = higher value
Procedure, shortened: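 Compounds were applied to the rad50EPP+ yeast strain, which bears a defined DNA repair alteration, and growth inhibition was determined relative to vehicle-treated cultures.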

[4] = NCI Yeast Anticancer Drug Screen. Data for the mgt1 strain (AID 153); conditions: S. cerevisiae mgt1 mutant growth inhibition, stronger effect = higher value
Procedure, shortened: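 Strain: mgt1 yeast, one of a set carrying defined DNA damage repair or cell cycle control alterations. Compound-treated growth compared with vehicle.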

[5] = NCI Yeast Anticancer Drug Screen. Data for the rad50 strain (AID 155);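 further: 0% = growth of vehicle-only cultures of the same strain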; conditions: S. cerevisiae rad50 strain growth inhibition, stronger effect = higher value
Procedure, shortened: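 Genetically altered yeast (DNA repair pathway); compound treatment; growth inhibition vs vehicle ctrl.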

[6] = NCI Yeast Anticancer Drug Screen. Data for the mec2-1 strain (AID 157); conditions: S. cerevisiae mec2-1 strain, stronger effect = higher value
Procedure, shortened: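 Strain: mec2-1 (DNA repair/cell cycle alteration). Compound exposure, then growth measured; inhibition expressed relative to vehicle.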

[7] = NCI Yeast Anticancer Drug Screen. Data for the rad14 strain (AID 159);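 further: 0% = growth of vehicle-treated control cultures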; conditions: S. cerevisiae rad14 strain growth inhibition, stronger effect = higher value
Procedure, shortened: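 Test compounds were applied to a repair-deficient yeast strain. Its growth was then compared with that of cultures given vehicle alone, and inhibition was expressed relative to those controls.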

[8] = NCI Yeast Anticancer Drug Screen. Data for the sgs1 mgt1 strain (AID 161);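 further: 0% = growth of cultures given vehicle only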; conditions: S. cerevisiae sgs1 mgt1 strain, stronger effect = higher value
Procedure, shortened: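 Read-out: growth inhibition vs vehicle controls. Cells: mutant yeast strain deficient in DNA damage repair.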

[9] = NCI Yeast Anticancer Drug Screen. Data for the CLN2oe strain (AID 163);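 further: 0% = growth of vehicle-only control cultures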; conditions: S. cerevisiae CLN2oe strain, stronger effect = higher value
Procedure, shortened: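 Growth of a genetically modified yeast strain is measured after compound exposure and compared with cultures given vehicle alone.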

[10] = NCI Yeast Anticancer Drug Screen. Data for the cln2 rad14 strain (AID 165);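 further: 0% = growth equal to vehicle treated cultures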; conditions: S. cerevisiae cln2 rad14 strain, stronger effect = higher value
Procedure, shortened: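 Compounds are applied to the cln2 rad14 yeast strain, and growth is then compared with that of vehicle-treated cultures to give inhibition.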

[11] = NCI Yeast Anticancer Drug Screen. Data for the bub3 strain (AID 167); conditions: S. cerevisiae bub3 mutant strain, stronger effect = higher value
Procedure, shortened: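 Yeast carrying a defined mutation is treated with each compound, and growth is compared with that of vehicle-exposed cells to give inhibition.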

[12] = NCI Yeast Anticancer Drug Screen. Data for the wt2 strain (AID 169);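 further: 0% = growth of vehicle-treated yeast cultures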; conditions: S. cerevisiae wt2 strain growth inhibition, stronger effect = higher value
Procedure, shortened: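 This strain belongs to a panel of yeast strains with defined genetic alterations in DNA damage repair or cell cycle control. Compounds are applied, and growth inhibition is measured against vehicle-treated cultures.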

[13] = NCI Yeast Anticancer Drug Screen. Data for the mlh1 strain (AID 171);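 further: 0% = growth of vehicle-treated control cultures of the same strain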; conditions: S. cerevisiae mlh1 strain growth inhibition, stronger effect = higher value
Procedure, shortened: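 Growth of the mutant yeast strain after compound exposure, expressed as inhibition relative to vehicle-only controls.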

[14] = NCI Yeast Anticancer Drug Screen. Data for the sgs1 strain (AID 173);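 further: 0% = growth of vehicle-only control cultures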; conditions: S. cerevisiae sgs1 mutant, stronger effect = higher value
Procedure, shortened: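 Growth of a yeast strain bearing a defined genetic alteration is measured after compound treatment. Inhibition is expressed relative to vehicle-only controls.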

[15] = NCI Yeast Anticancer Drug Screen. Data for the mlh1 rad18 strain (AID 175); conditions: S. cerevisiae mlh1 rad18 strain growth inhibition, stronger effect = higher value
Procedure, shortened: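 Read-out is yeast growth inhibition, calculated against vehicle-only controls. The compound was applied to a strain engineered with DNA damage repair alterations.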

[16] = NCI Yeast Anticancer Drug Screen. Data for the rad18 strain (AID 177); conditions: S. cerevisiae rad18 mutant growth inhibition, stronger effect = higher value
Procedure, shortened: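 Growth of the mutant yeast strain after compound exposure, normalised to vehicle-only cultures.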

[17] = at 5.0 µM (retest, dose inferred, filed as 0.5)
[18] = at 50.0 µM (retest, dose inferred, filed as 5.0)

Measured: growth inhibition

CCOC(=O)/C(=C\c1cccc(C)c1)C(C)=O
inactive: [1]; at 1.2 µM -3% | [1]; at 3.7 µM 10% | [1]; at 11.0 µM 67% | [2]; at 1.2 µM -37% | [2]; at 3.7 µM -15% | [2]; at 11.0 µM 29% | [3]; at 1.2 µM 48% | [3]; at 3.7 µM 31% | [3]; at 11.0 µM 60% | [4]; at 1.2 µM -2% | [4]; at 3.7 µM 3% | [4]; at 11.0 µM 58% | [5]; at 1.2 µM -13% | [5]; at 3.7 µM -8% | [5]; [17] 20% | [5]; at 11.0 µM 58% | [6]; at 1.2 µM 0% | [6]; at 3.7 µM 3% | [6]; [17] -5% | [7]; at 1.2 µM -6% | [7]; at 3.7 µM -7% | [7]; at 11.0 µM 38% | [8]; [17] 19% | [9]; at 1.2 µM 11% | [9]; at 3.7 µM 4% | [9]; at 11.0 µM 55% | [10]; [17] 5% | [11]; at 1.2 µM 1% | [11]; at 3.7 µM 14% | [11]; [17] 55% | [12]; at 1.2 µM 20% | [12]; at 3.7 µM 23% | [12]; at 11.0 µM 69% | [13]; at 1.2 µM 13% | [13]; at 3.7 µM 18% | [14]; at 1.2 µM 22% | [14]; at 3.7 µM 51% | [15]; [17] 15% | [16]; at 1.2 µM 3% | [16]; at 3.7 µM 12% | [16]; at 11.0 µM 65%
active: [1]; at 33.0 µM 91% | [1]; at 100.0 µM 99% | [2]; at 33.0 µM 88% | [2]; at 100.0 µM 98% | [3]; at 33.0 µM 91% | [3]; at 100.0 µM 99% | [4]; at 33.0 µM 91% | [4]; at 100.0 µM 99% | [5]; at 33.0 µM 89% | [5]; [18] 91% | [5]; at 50.0 µM 92.3% | [5]; at 100.0 µM 98% | [6]; at 11.0 µM 71% | [6]; at 33.0 µM 95% | [6]; [18] 96% | [6]; at 50.0 µM 93.5% | [6]; at 100.0 µM 100% | [7]; at 33.0 µM 93% | [7]; at 100.0 µM 99% | [8]; [18] 94% | [8]; at 50.0 µM 92.5% | [9]; at 33.0 µM 92% | [9]; at 100.0 µM 99% | [10]; [18] 88% | [10]; at 50.0 µM 87.5% | [11]; at 11.0 µM 89% | [11]; at 33.0 µM 97% | [11]; [18] 96% | [11]; at 50.0 µM 90.2% | [11]; at 100.0 µM 99% | [12]; at 33.0 µM 92% | [12]; at 100.0 µM 99% | [13]; at 11.0 µM 80% | [13]; at 33.0 µM 95% | [13]; at 100.0 µM 98% | [14]; at 11.0 µM 84% | [14]; at 33.0 µM 94% | [14]; at 100.0 µM 98% | [15]; [18] 94% | [15]; at 50.0 µM 90.4% | [16]; at 33.0 µM 89% | [16]; at 100.0 µM 98%

COc1ccccc1NC(=O)c1ccc(Cl)cc1
inactive: [1]; at 1.2 µM 0% | [1]; at 3.7 µM 3% | [1]; at 11.0 µM 4% | [1]; at 33.0 µM 5% | [1]; at 100.0 µM 1% | [2]; at 1.2 µM -1% | [2]; at 3.7 µM 1% | [2]; at 11.0 µM 1% | [2]; at 33.0 µM 0% | [2]; at 100.0 µM -1% | [3]; at 1.2 µM 7% | [3]; at 3.7 µM 9% | [3]; at 11.0 µM 22% | [3]; at 33.0 µM 40% | [3]; at 100.0 µM 40% | [4]; at 1.2 µM -2% | [4]; at 3.7 µM -1% | [4]; at 11.0 µM 0% | [4]; at 33.0 µM -2% | [4]; at 100.0 µM -10% | [5]; at 1.2 µM 3% | [5]; at 3.7 µM 5% | [5]; [17] -13% | [5]; at 11.0 µM 8% | [5]; at 33.0 µM 6% | [5]; [18] 12% | [5]; at 50.0 µM 17.6% | [5]; at 100.0 µM 8% | [6]; at 1.2 µM -5% | [6]; at 3.7 µM -5% | [6]; [17] -6% | [6]; at 11.0 µM -7% | [6]; at 33.0 µM -6% | [6]; [18] -14% | [6]; at 50.0 µM 11.1% | [6]; at 100.0 µM -4% | [7]; at 1.2 µM 0% | [7]; at 3.7 µM -1% | [7]; at 11.0 µM 0% | [7]; at 33.0 µM 1% | [7]; at 100.0 µM 0% | [8]; [17] 3% | [8]; [18] 7% | [8]; at 50.0 µM 20.8% | [9]; at 1.2 µM -2% | [9]; at 3.7 µM 0% | [9]; at 11.0 µM -6% | [9]; at 33.0 µM -7% | [9]; at 100.0 µM -4% | [10]; [17] 23% | [10]; at 50.0 µM 16.9% | [11]; at 1.2 µM -5% | [11]; at 3.7 µM -5% | [11]; [17] -8% | [11]; at 11.0 µM -3% | [11]; at 33.0 µM 5% | [11]; [18] -10% | [11]; at 50.0 µM 23.9% | [11]; at 100.0 µM 7% | [12]; at 1.2 µM -1% | [12]; at 3.7 µM -2% | [12]; at 11.0 µM -2% | [12]; at 33.0 µM -3% | [12]; at 100.0 µM -2% | [13]; at 1.2 µM 0% | [13]; at 3.7 µM 1% | [13]; at 11.0 µM 4% | [13]; at 33.0 µM 3% | [13]; at 100.0 µM 3% | [14]; at 1.2 µM 0% | [14]; at 3.7 µM 1% | [14]; at 11.0 µM 2% | [14]; at 33.0 µM 3% | [14]; at 100.0 µM 2% | [15]; [17] -6% | [15]; [18] 11% | [15]; at 50.0 µM 0.15% | [16]; at 1.2 µM 3% | [16]; at 3.7 µM 3% | [16]; at 11.0 µM 1% | [16]; at 33.0 µM 3% | [16]; at 100.0 µM 2%
active: [10]; [18] 75%
